From PubChem BioAssay (NCI)
This is part of a sample that, as a whole, favours compounds with a hit. Of some 83,000 tested, about 20% had one in any assay.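 Growth was measured after 48 h exposure to one concentration of compound in 96-well plates. Values under 10 count as active.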 Active and inactive are the calls of the source.

What follows are compounds tested on SNB-75 CNS (assay: NCI-60 one-dose screen, 48 h (100 = growth as untreated, 0 = no growth, -100 = all killed)). Settings: 10 µM unless noted.
`Cc1nc2nc(C(F)(F)F)[nH]c2nc1C` was tested, and the growth was 85.1% (inactive).
`CC1=CN2C(=NC3=C(CCCC/C3=C\c3ccccc3)C2c2ccccc2)S1` (centres undefined) was tested, and the growth was 82.5% (inactive).
With `COC(=O)c1cc(-c2ccc(C)cc2)n(C(=O)CSc2nc3sc(C(N)=O)c(C)c3c(=O)n2Cc2ccccc2)n1` the growth was 83.3% (inactive).
With `CNc1ccc(Br)cc1-c1n[nH]c(=O)[nH]c1=O` the growth was 77.4% (inactive).
`COc1ccc(Nc2[nH]n(C3=Nc4ccccc4Sc4ccccc43)c(=O)c2C#N)cc1` was tested, and the growth was 67.3% (inactive).
With `O=[N+]([O-])c1cc2c(cc1Br)-c1ccccc1C2` the growth was 86.5% (inactive).
For `CC(C)(C)[Si](C)(C)OC1[C@@H](COC(=O)NC(=O)CCl)O[C@@H](n2cnc3c(N)ncnc32)[C@H]1O[Si](C)(C)C(C)(C)C` (some centres undefined), the growth was 101% (inactive).
`Clc1nc(-c2ccccn2)nc2sc3c(c12)CCCCCC3` was tested, and the growth was 85% (inactive).
For `Cc1ccc(N=c2nc3sc4c(C)ccc(C)c4n3c(N)c2C#N)cc1`, the growth was 92.1% (inactive).
In the case of `O=c1[nH]c(-c2ccncc2)nc2sc3c(c12)CCCCCC3`, the growth is reported as 33.8% (inactive).
With `CCOC(=O)C1=C(C)N2C(=NC3=C(CCCC/C3=C\c3cc(OC)c(OC)c(OC)c3)C2c2cc(OC)c(OC)c(OC)c2)S1` (centres undefined) the growth was 89.4% (inactive).
With `COc1ccc(-c2c(-c3cc4c(c(OC)c3OC)OCO4)noc2N)cc1` the growth was 22.8% (inactive).
For `CCOC(=O)c1sc(NC(=O)CN2CCC(Cc3ccccc3)CC2)nc1C`, the growth was 109% (inactive).
With `O=c1nc(NO)[nH]c(=O)n1Cc1ccccc1` the growth was 92.8% (inactive).
`O=c1nc(NO)[nH]c(=O)n1Cc1ccc(F)cc1` was tested, and the growth was 86.1% (inactive).
`O=c1[nH]c(=S)[nH]c(=O)n1Cc1cccc2ccccc12` was tested, and the growth was 81.8% (inactive).
`CC(=O)Nc1ccccc1-c1n[nH]c(=O)[nH]c1=O` was tested, and the growth was 90.3% (inactive).
`CC(C)(C)[Si](C)(C)OC1[C@@H](O[Si](C)(C)C(C)(C)C)[C@@H](CNC(=O)NC(=O)C(F)(F)F)O[C@H]1n1cnc2c(NC(=O)Nc3ccccc3)ncnc21` (some centres undefined) was tested, and the growth was 72.8% (inactive).
With `Cc1nc2cc(Nc3nc(NCCN)nc(Nc4ccc(F)cc4)n3)ccc2n1Cc1ccccc1` the growth was 84.2% (inactive).
With `CCOC(=O)C1=C(C)N2C(=NC3=C(CCCC/C3=C\c3ccccc3)C2c2ccccc2)S1` (centres undefined) the growth was 96.9% (inactive).
For `Clc1ccc2c(N3CCN(c4ccnc(NC5CCCCC5)n4)CC3)ccnc2c1`, the growth was 65.6% (inactive).
With `COc1ccc(-n2c(SCc3cc(OC)c(OC)c(OC)c3)nc3ccc(C)cc3c2=O)c(OC)c1` the growth was 29.6% (inactive).
In the case of `NC(=O)c1nc2c([nH]c1=O)CCCC2`, the growth is reported as 89.6% (inactive).
`COc1ccccc1-n1c(SCc2cc(OC)c(OC)c(OC)c2)nc2ccc(Cl)cc2c1=O` was tested, and the growth was -4.26% (active).
In the case of `O=c1[nH]c(-c2ccccn2)nc2sc3c(c12)CCCCCC3`, the growth is reported as 64.8% (inactive).
With `CC(C)(C)[Si](C)(C)OC1[C@@H](CNC(=O)NC(=O)CCl)O[C@@H](n2cnc3c(N)ncnc32)[C@H]1O[Si](C)(C)C(C)(C)C` (some centres undefined) the growth was 50% (inactive).
In the case of `CC[Si](CC)(CC)OC1[C@@H](O[Si](CC)(CC)CC)[C@@H](CNC(=O)NC)O[C@H]1n1cnc2c(NC(=O)Nc3ccccc3)ncnc21` (some centres undefined), the growth is reported as 78.1% (inactive).
In the case of `Cc1ccc(S(=O)(=O)N(c2ccc(Cl)cc2)c2ccc(Br)cc2C(=O)O)cc1`, the growth is reported as 97.2% (inactive).
For `Cc1ccc(-c2nnc(COc3ccc(-c4nnc(N)s4)cc3)o2)cc1`, the growth was 94.2% (inactive).
In the case of `COc1cc2nc(SCc3cc(OC)c(OC)c(OC)c3)n(-c3ccccc3OC)c(=O)c2cc1OC`, the growth is reported as 62.8% (inactive).
For `CN1CCc2c(c3ccccc3c3ccccc23)C1`, the growth was 66.1% (inactive).
In the case of `N#Cc1ccc(C(F)(F)F)nc1N1CCC(C(=O)Nc2ccc(Cl)cc2)CC1`, the growth is reported as 105% (inactive).
With `COC(=O)C1C2CC3c4[nH]c5cc(OC)ccc5c4CCN3CC2CC(OC2CCCCO2)C1OC` (centres undefined) the growth was 84.4% (inactive).
With `c1ccc(-c2nc(N3CCOCC3)c3c4c(sc3n2)CCCCCC4)nc1` the growth was 29.4% (inactive).
With `Nc1c(Br)cc(Br)cc1-c1n[nH]c(=O)[nH]c1=O` the growth was 85.5% (inactive).
`Nc1ccccc1-c1n[nH]c(=O)[nH]c1=O` was tested, and the growth was 89.5% (inactive).

What follows are compounds tested on SNB-19 CNS in the same assay as above. Settings: 10 µM unless noted.
In the case of `CSC1=CC(=O)c2ccccc2C1=O`, the growth is reported as 94.2% (inactive).
For `COc1ccc(Nc2[nH]n(C3=Nc4ccccc4Sc4ccccc43)c(=O)c2C#N)cc1`, the growth was 73.5% (inactive).
For `COc1ccc(-c2c(-c3cc4c(c(OC)c3OC)OCO4)noc2N)cc1`, the growth was 40.6% (inactive).
`CCOC(=O)c1sc(NC(=O)CN2CCC(Cc3ccccc3)CC2)nc1C` was tested, and the growth was 104% (inactive).
With `Cc1nc2cc(Nc3nc(NCCN)nc(Nc4ccc(F)cc4)n3)ccc2n1Cc1ccccc1` the growth was 91.6% (inactive).
With `Cc1ccc(S(=O)(=O)N(c2ccc(Cl)cc2)c2ccc(Br)cc2C(=O)O)cc1` the growth was 99.9% (inactive).
For `Cc1ccc(-c2nnc(COc3ccc(-c4nnc(N)s4)cc3)o2)cc1`, the growth was 86% (inactive).
With `CN1CCc2c(c3ccccc3c3ccccc23)C1` the growth was 66.2% (inactive).
